Assay outcomes as filed in PubChem BioAssay.
SKKanGAS inh: inhibitors of SKKanGAS S. pyogenes growth in kanamycin (SK-promoter or general growth effect). BacTiter-Glo, 6 h. AID 1662. inhibition, % at 7.5 µM. 300,000 tested, 1.3% active;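 active = mean replicate score, as percent of positive control median, at least 50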;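 also: strain carries kanamycin resistance gene driven by streptokinase promoter and grows in 40 µg/ml kanamycin; loss of luminescence reflects streptokinase promoter inhibition or plain growth inhibition; 0% = median of DMSO wells and 100% = positive control at its reference dose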
V-ATPase pHluor: yeast V-ATPase proton transport regulation by pHLuorin. response, % at 10 µM. S. cerevisiae, pHLuorin cytosolic pH fluorescence. 350,000 tested, 0.37% active. AID 504577; in the data active = response mostly above about 7.3%, no sharp cut-off; inactive = mostly below about 5.4%; also: actives read high
PfHsp90 set2: inhibits growth of yeast expressing Plasmodium falciparum Hsp90; AID 504621; S. cerevisiae expressing PfHsp90, BacTiter-Glo ATP, 48 h; yeast lacking PDR1 and PDR3 efflux regulators; 310,000 tested, 0.32% active; inhibition, % at 9.4 µM;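 active = every replicate shows inhibition above about 80%, whatever the replicate mean, limit read from the data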;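 also: 0% = DMSO neutral controls and 100% = 20 µM radicicol positive controls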
tim23-1 inh: inhibits growth of tim23-1 mutant yeast; S. cerevisiae tim23-1 growth, BacTiter-Glo luminescence, 24 h; inhibition, % at 20 µM; 330,000 tested, 1.3% active;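 active = growth inhibition of the mutant yeast at or above 50%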;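 also: temperature-sensitive mutant grown at 25 °C; plate controls were DMSO-treated mutant yeast for no effect and medium wells lacking yeast for full effect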
tim10-1 inh: growth inhibitors of tim10-1 mutant yeast. AID 463190. 330,000 tested, 2.2% active. S. cerevisiae tim10-1 ts strain growth, BacTiter-Glo, 24 h. inhibition, % at 20 µM;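 active = inhibition of at least 40%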;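 also: mutant grown at 25 °C; 0% = DMSO wells with yeast and 100% = wells holding no yeast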
TIM10 inh: growth inhibitors of TIM10 yeast strain; S. cerevisiae TIM10 strain growth, BacTiter-Glo luminescence, 24 h; inhibition, % at 10 µM; 330,000 tested, 1.4% active;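 active = inhibition of 40% or more at the single tested concentration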;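 also: wild-type TIM10 isogenic control strain grown at permissive 25 °C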
tim10-1 conf: confirmation of tim10-1 mutant yeast growth inhibitors; inhibition, % at 20 µM; S. cerevisiae tim10-1 ts strain growth, BacTiter-Glo, 24 h; shares compounds with tim10-1 inh; 7,400 tested, 56% active; AID 463213;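 active = inhibition of yeast growth at or above a set limit in either of two repeat tests at 20 µM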;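 also: tim10-1 mutant grown at permissive 25 °C to find synthetic lethal compounds; 0% = DMSO yeast wells and 100% = medium wells without yeast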
An asterisk follows results filed as active. Rows were chosen to be rich in hits. Some 4.6% of all compounds tested hit in one or more screens of this group.

What do the screens show for `O=C(CN1CCN(c2cccc(C(F)(F)F)c2)CC1)N(C1CCCC1)C1CCS(=O)(=O)C1` (stereo not drawn)?
V-ATPase pHluor: -1; PfHsp90 set2: 7; tim23-1 inh: 4; tim10-1 inh: 0; TIM10 inh: 12

What do the screens show for `C/C(=N\NC(=S)Nc1cc(S(=O)(=O)N2CCOCC2)ccc1Cl)c1ccc(N2CCOCC2)cc1`?
SKKanGAS inh: 16; V-ATPase pHluor: -4; PfHsp90 set2: 8; tim23-1 inh: 3; tim10-1 inh: 9; TIM10 inh: 23

How did O=C(Nc1ccc(Cl)c(Cl)c1)c1ccc(Cl)c(Cl)c1 do in these assays?
SKKanGAS inh: 12; V-ATPase pHluor: -2; PfHsp90 set2: 8; tim23-1 inh: 7; tim10-1 inh: -29; TIM10 inh: 15

How did S=C(NCC1CCCO1)N1CCc2ccccc2C1 (stereo not drawn) do in these assays?
SKKanGAS inh: -9; V-ATPase pHluor: 3; PfHsp90 set2: -36; tim23-1 inh: 3; tim10-1 inh: 2; TIM10 inh: -5

Results for O=C(O)CN1CCc2ccccc2C1 ?
SKKanGAS inh: -5; V-ATPase pHluor: -2; PfHsp90 set2: -37; tim23-1 inh: 8; tim10-1 inh: 1; TIM10 inh: -11

How did COc1ccc(C(=O)Nc2ccccc2C(=O)Nc2ccccn2)cc1 do in these assays?
SKKanGAS inh: 3; V-ATPase pHluor: -1; PfHsp90 set2: 24; tim23-1 inh: 45; tim10-1 inh: 43*; TIM10 inh: 17; tim10-1 conf: 24

Results for CCOc1cc(CNC(=O)CCCn2c(=O)c3cccn3c3cccnc32)cc(OCC)c1OCC ?
SKKanGAS inh: -6; V-ATPase pHluor: 2; PfHsp90 set2: -5; tim23-1 inh: 14; tim10-1 inh: 17; TIM10 inh: 7

Results for O=C(C1CCC1)N1CCCc2cc(S(=O)(=O)N3CCN(c4ccccc4)CC3)ccc21 ?
SKKanGAS inh: 5; V-ATPase pHluor: 9; PfHsp90 set2: -3; tim23-1 inh: 44; tim10-1 inh: 46*; TIM10 inh: 13; tim10-1 conf: 35*

What do the screens show for `CSc1ccc(S(=O)(=O)NCc2ccccc2Cl)cc1`?
SKKanGAS inh: -3; V-ATPase pHluor: 2; PfHsp90 set2: -46; tim23-1 inh: 46; tim10-1 inh: 52*; TIM10 inh: 33; tim10-1 conf: 49*

What do the screens show for `CCCCOC(=O)n1c(SCC(=O)N(C)C)nc2ccccc21`?
SKKanGAS inh: -4; V-ATPase pHluor: 6; PfHsp90 set2: -7; tim23-1 inh: 11; tim10-1 inh: 41*; TIM10 inh: -14; tim10-1 conf: 7

Results for Nc1c(C(=O)NCc2ccc3c(c2)OCO3)c2nc3ccccc3nc2n1CCCN1CCOCC1 ?
SKKanGAS inh: 8; V-ATPase pHluor: -16; PfHsp90 set2: -14; tim23-1 inh: 8; tim10-1 inh: 44*; TIM10 inh: 4; tim10-1 conf: 29

Results for O=C(c1ccco1)N1CCN=C1SCc1ccccc1F ?
SKKanGAS inh: 7; V-ATPase pHluor: -1; PfHsp90 set2: 2; tim23-1 inh: 27; tim10-1 inh: 44*; TIM10 inh: 16; tim10-1 conf: 16

What do the screens show for `CC(C)(C)n1nnnc1C(c1ccccn1)N(Cc1ccccc1)Cc1ccc(Cl)cc1` (stereo not drawn)?
SKKanGAS inh: 11; V-ATPase pHluor: 2; PfHsp90 set2: 12; tim23-1 inh: 32; tim10-1 inh: 50*; TIM10 inh: 39; tim10-1 conf: 31*

Results for COc1ccc(-c2nc(C)ncc2N=Nc2ccccc2)cc1 ?
SKKanGAS inh: -12; V-ATPase pHluor: -1; PfHsp90 set2: -18; tim23-1 inh: 29; tim10-1 inh: 26; TIM10 inh: -3

Results for CC(=O)Nc1ccc(Oc2nc(-c3cccnc3)nc3sc4c(c23)CCCC4)cc1 ?
SKKanGAS inh: -7; V-ATPase pHluor: 1; PfHsp90 set2: 0; tim23-1 inh: 1; tim10-1 inh: 2; TIM10 inh: 4

What do the screens show for `Cc1ccc(N=C2C(=O)Nc3ccc(Br)cc32)cc1`?
SKKanGAS inh: 2; V-ATPase pHluor: 2; PfHsp90 set2: 19; tim23-1 inh: 33; tim10-1 inh: 48*; TIM10 inh: 6; tim10-1 conf: 8

Results for O=[N+]([O-])c1cc(/C=N/O)ccc1Oc1cccc(Cl)c1 ?
SKKanGAS inh: -11; V-ATPase pHluor: 3; PfHsp90 set2: -1; tim23-1 inh: 41; tim10-1 inh: 61*; TIM10 inh: 26; tim10-1 conf: 55*

How did COc1cccc(C(=O)c2ccncc2C(=O)O)c1OC do in these assays?
V-ATPase pHluor: -1

What do the screens show for `Cc1csc(Nc2nc(N)c(C(=O)Nc3cc(Cl)ccc3F)o2)n1`?
SKKanGAS inh: 2; V-ATPase pHluor: 1; PfHsp90 set2: 3; tim23-1 inh: 1; tim10-1 inh: -13; TIM10 inh: -24

What do the screens show for `CCC1CCCCN1C(=O)CSc1nnc(CNC(=O)COc2ccc(Cl)cc2)o1` (stereo not drawn)?
SKKanGAS inh: -4; V-ATPase pHluor: -1; PfHsp90 set2: 23; tim23-1 inh: 26; tim10-1 inh: 40*; TIM10 inh: 24; tim10-1 conf: 20

Results for O=C(Nc1ccccc1F)N1CCc2ccccc2C1 ?
SKKanGAS inh: 15; V-ATPase pHluor: 0; PfHsp90 set2: -5; tim23-1 inh: 15; tim10-1 inh: 3; TIM10 inh: 14

Results for Cc1cc(C)cc(NC(=O)[C@H](NC(=O)[C@@H]2Cc3ccccc3CN2)c2ccccc2)c1 ?
SKKanGAS inh: 3; V-ATPase pHluor: 1; PfHsp90 set2: 26; tim23-1 inh: 10; tim10-1 inh: 7; TIM10 inh: 6

Results for COc1ccccc1C(=O)NC(=S)Nc1ccccc1N1CCCC1 ?
SKKanGAS inh: 4; V-ATPase pHluor: -2; tim23-1 inh: 36; tim10-1 inh: 33; TIM10 inh: 35

Results for Cc1ccccc1Nc1nnc(SCC(=O)c2c(N)n(C3CC3)c(=O)[nH]c2=O)s1 ?
V-ATPase pHluor: 1; PfHsp90 set2: 25; tim23-1 inh: 8; tim10-1 inh: 4; TIM10 inh: -4

Results for Cc1cc(=O)oc2cc(OCc3nnc(-c4ccccc4Br)o3)ccc12 ?
V-ATPase pHluor: 2; PfHsp90 set2: -31; tim23-1 inh: 18; tim10-1 inh: 44*; TIM10 inh: 25; tim10-1 conf: 21
